# About 720 (0.36%) of roughly 200,000 compounds were called active. This is one part of a sample in which actives are shown more often than they occur. Rule as the data show it: active = inhibition above about 30%; inactive = the rest, inconclusive results apart.
# Experiment: antivirals against arbovirus infection, primary screen, cell-based, full library, 10K replicate subset (AID 1251)
# [1] = arbovirus infection cell-based antiviral screen, at 10 µM, stronger effect = higher value
# [2] = arbovirus infection cell-based antiviral screen; at 10 µM; stronger effect = higher value
# [3] = arbovirus infection cell-based antiviral screen; measured here: 10K subset replicate screen; at 10 µM; stronger effect = higher value
structure (smiles),measurement,setting,value
NC(=O)COc1ccc(NC(=O)c2ccccc2-c2ccccc2)cc1,inhibition,[1],-1.27% (inactive)
COCCn1c(SCC(=O)Nc2cc(Cl)ccc2OC)nc2c(c1=O)SC(C)C2 (stereo unspecified),inhibition,[2],31.7% (active)
same,inhibition,[3],23%
CCn1c(SCC(=O)Nc2ccccc2F)nc2c(c1=O)SC(C)C2 (stereo unspecified),inhibition,[1],13.7% (inactive)
CC1Cc2nc(SCC(=O)Nc3ccccc3F)n(C)c(=O)c2S1 (stereo unspecified),inhibition,[1],6.16% (inactive)
COc1ccc(C)cc1NC(=O)CSc1ccc(Cl)cc1,inhibition,[1],3.07% (inactive)
CC(=O)Nc1ccc(SCC(=O)Nc2ccccc2Oc2ccccc2)cc1,inhibition,[1],-11.3% (inactive)
O=C(CSc1ccccc1)Nc1cc(Cl)ccc1Oc1ccccc1,inhibition,[1],31.3% (active)
C=Cn1c(C(=O)O)ccc1-c1ccc(OC)cc1,inhibition,[1],-6.55% (inactive)
CCn1c(-c2cccnc2Cl)nc2cc(C)c(C)cc21,inhibition,[1],9.84% (inactive)
COc1ccc(-c2csc3ncnc(Oc4ccc5c(C)cc(=O)oc5c4)c23)cc1,inhibition,[1],-19% (inactive)
Cc1cc(F)ccc1S(=O)(=O)Nc1ncnc2scc(-c3ccc(F)cc3)c12,inhibition,[1],34.8% (active)
CCn1cnc2scc(-c3ccc(C)c(C)c3)c2c1=O,inhibition,[1],-10.7% (inactive)
Cc1cccc(C)c1NC(=O)Nc1ccccc1-n1ccnc1,inhibition,[1],0% (inactive)
CCN(/N=C/c1ccc(N(C)C)cc1)c1nc2ccccc2[nH]1,inhibition,[1],-9.69% (inactive)
CCNC(=S)NNC(=O)C1CCN(Cc2ccccc2)CC1,inhibition,[1],0.25% (inactive)
CCN(CCO)C(=S)Nc1cc(C(=O)OC)ccc1C(=O)OC,inhibition,[1],-0.56% (inactive)
CC(=O)Nc1ccc(Sc2ccccc2C(=O)N2CCCC2)cn1,inhibition,[1],12.2% (inactive)
CN(C)c1nc(-c2cccnc2)nc(-c2ccc(Cl)cc2)c1C#N,inhibition,[1],-9.56% (inactive)
O=C(CCN1CCN(C/C=C/c2ccccc2)CC1)Nc1cccc(F)c1,inhibition,[1],-4.37% (inactive)
CC/C(=N\NC(=S)NC(C)C)c1ccc(OC(F)F)cc1,inhibition,[1],1.93% (inactive)
CC(Nc1nc(N2CCCC2)nc2ccccc12)c1ccccc1 (stereo unspecified),inhibition,[1],-47.5% (inactive)
Cc1ccc(C(CC(=O)O)Nc2nc(N3CCCCC3)nc(N3CCCCC3)n2)cc1 (stereo unspecified),inhibition,[1],31.3% (active)
CC(=O)NC(CC(=O)O)c1ccc(F)cc1 (stereo unspecified),inhibition,[1],4.26% (inactive)
O=[N+]([O-])c1ccc2oc(-c3cccc(O)c3)nc2c1,inhibition,[1],0.35% (inactive)
COc1ccc(Nc2nc(NCc3ccco3)nc(N/N=C/c3ccccc3Cl)n2)cc1,inhibition,[1],-9.8% (inactive)
CC1CCCC(NC(=O)c2cccc(N3CCCC3=O)c2)C1C (stereo unspecified),inhibition,[1],15.1% (inactive)
O=C(Nc1ccc(-c2ccc3nncn3n2)cc1)C1CCCCC1,inhibition,[1],2.96% (inactive)
CC(CC(=O)O)C(=O)c1ccc(Cl)c([N+](=O)[O-])c1 (stereo unspecified),inhibition,[1],5.76% (inactive)
CCO[C@@H]1OC(C(=O)N2CCOCC2)=C[C@H](C)[C@H]1CCCO,inhibition,[1],1.57% (inactive)
COc1ccc(C(=O)OCC(=O)NC(=O)CCSc2ccccc2)cc1,inhibition,[1],-0.73% (inactive)
Cc1ccccc1Nc1scc(-c2ccc(Br)cc2)[n+]1-c1ccccc1C,inhibition,[1],15.8% (inactive)
O=C(CC1C(=O)NCCN1Cc1ccc(-c2ccccc2)cc1)NCC1CCOCC1 (stereo unspecified),inhibition,[1],1.09% (inactive)
Cc1ccc(CNC(=O)Cn2c(=O)c3sccc3n(Cc3cccc([N+](=O)[O-])c3)c2=O)cc1,inhibition,[1],-23.2% (inactive)
C/C(=N\NC(=O)c1ccc(NS(=O)(=O)c2cccs2)cc1)c1ccc2ccccc2c1,inhibition,[1],-27.7% (inactive)
Cc1ccccc1CSc1nnc(-c2ccccc2)c(=O)[nH]1,inhibition,[1],1.96% (inactive)
c1ccc(CSc2nnc(-c3ccco3)c(-c3ccco3)n2)cc1,inhibition,[1],13.1% (inactive)
O=c1[nH]c(SCc2ccccc2)nnc1-c1ccccc1,inhibition,[1],33.1% (active)
O=C(Cn1cnc([N+](=O)[O-])n1)NCCc1ccccc1,inhibition,[1],-2.73% (inactive)
O=C(CCc1ccccc1)Nc1ncc([N+](=O)[O-])s1,inhibition,[1],14.4% (inactive)
O=C(Cc1c(F)cccc1Cl)Nc1ncc([N+](=O)[O-])s1,inhibition,[1],25.4% (inactive)
CC(=O)Oc1ccccc1C(=O)Nc1ncc([N+](=O)[O-])s1,inhibition,[1],31.3% (active)
Cc1nc(-c2ccc(NC(=O)c3cccs3)cc2)cs1,inhibition,[1],-9.57% (inactive)
Cc1ccc(-c2csc(NC(=O)c3cccs3)n2)cc1,inhibition,[1],103% (active)
Cc1ccc(-c2csc(NNC(=O)c3ccccc3)n2)cc1,inhibition,[1],-29.2% (inactive)
COc1ccc(OC)c(-c2c(=O)n(OCc3ccccc3Br)c3ccccc3[n+]2[O-])c1,inhibition,[1],6.28% (inactive)
O=C(COC(=O)c1ccccc1)Nc1ccccc1Sc1ccccc1,inhibition,[1],-1.75% (inactive)
O=c1[nH]c(CN2CCN(S(=O)(=O)c3ccc4c(c3)OCCO4)CC2)nc2sc3c(c12)CCCC3,inhibition,[1],11.3% (inactive)
CCCCOc1ccc(NC(=O)[C@@H]2CCCN2C(=O)C2CCN(S(=O)(=O)c3ccc(C)cc3)CC2)cc1,inhibition,[1],-16.3% (inactive)
Cc1cc(C)c(C#N)c(N2CCC(C(N)=O)CC2)n1,inhibition,[1],2.87% (inactive)
CC(NC(=O)C(=O)NN=C1CCC(C(C)(C)C)CC1)c1ccccc1 (stereo unspecified),inhibition,[1],1.88% (inactive)
Cc1sc2nc(CC(N)=O)[nH]c(=O)c2c1-c1ccccc1,inhibition,[1],3.01% (inactive)
Cc1ccsc1C1C(C#N)=C(N)OC2=C1C(=O)CC(C)C2 (stereo unspecified),inhibition,[1],-1.92% (inactive)
C=CCN1C(=O)C(O)(CC(=O)c2ccccn2)c2ccccc21 (stereo unspecified),inhibition,[1],-2.77% (inactive)
Cc1ccc(C)c(Cn2nnc3c(=O)[nH]c(C(=O)Nc4ccc(F)cc4)nc32)c1,inhibition,[1],39.7% (active)
O=C(Nc1ccc(F)cc1)N1CCCC(c2nc3c(nnn3Cc3ccccc3Cl)c(=O)[nH]2)C1 (stereo unspecified),inhibition,[1],12.4% (inactive)
Cc1ccc(NC(=O)N2CCC(c3nc4c(nnn4Cc4c(F)cccc4Cl)c(=O)[nH]3)CC2)cc1,inhibition,[1],-3.45% (inactive)
CSCCNCc1cn(-c2ccc(F)cc2F)nc1-c1ccccc1C,inhibition,[1],-1.44% (inactive)
CCOC(=O)Cc1ncccc1C(=O)Nc1ccc(OC(F)(F)F)cc1,inhibition,[1],4.21% (inactive)
Cc1nn(Cc2ccc(Cl)cc2)c(Cl)c1/C=N/NC(=O)CNc1ccccc1F,inhibition,[1],-16.6% (inactive)
CC(=O)Nc1ccc(NC(=S)NC(=O)c2ccc([N+](=O)[O-])c(C)c2)cc1,inhibition,[1],-7.89% (inactive)
O=C(O)c1ccc2c(c1)C(=O)N(NC(=O)c1ccc(O)cc1)C2=O,inhibition,[1],-2.03% (inactive)
O=C(c1ccco1)N1CCN=C1SCc1cccc(Cl)c1,inhibition,[2],5.96% (inactive)
same,inhibition,[3],0.055%
CCC(=O)N1CCN=C1SCc1ccc(F)cc1,inhibition,[1],-3.24% (inactive)
O=C(C1CC1)N1CCN=C1SCc1ccc(Cl)cc1,inhibition,[1],55.7% (active)
C/C(=N\NC(=O)CCn1nc(C)cc1C)C(C)(C)C,inhibition,[1],-5.42% (inactive)
CCCN(C(=O)CSc1nnnn1C)c1c(N)n(Cc2ccccc2)c(=O)[nH]c1=O,inhibition,[1],21.9% (inactive)
COc1ccc(C2C=C(c3ccc(Br)cc3)Nc3nc(NS(C)(=O)=O)nn32)cc1 (stereo unspecified),inhibition,[1],61.9% (active)
COc1ccc(C2=CC(c3cccc(OC)c3)n3nnnc3N2)cc1 (stereo unspecified),inhibition,[1],11.1% (inactive)
Brc1ccc(C2=CC(c3ccco3)n3ncnc3N2)cc1 (stereo unspecified),inhibition,[1],12.4% (inactive)
CC1(C)CC(=O)CC2(C1)NCC(c1ccccc1Cl)c1c2[nH]c2ccccc12 (stereo unspecified),inhibition,[1],-27.8% (inactive)
COc1cccc(NC(=O)Nc2nnc(N3CCCCC3C)s2)c1 (stereo unspecified),inhibition,[2],37.5% (active)
same,inhibition,[3],24.8%
COc1cccc(Nc2nnc(SCC(=O)N3CC(C)OC(C)C3)s2)c1 (stereo unspecified),inhibition,[1],2.66% (inactive)
CCOC(=O)c1csc(NC(=O)Nc2cccc(OC)c2)n1,inhibition,[1],6.16% (inactive)
NC(N)=Nc1nc2ccc(Br)cc2c(=O)[nH]1,inhibition,[1],-2.82% (inactive)
CCOc1ccc(C(=O)Nc2cccc(SC)c2)cc1,inhibition,[1],4.43% (inactive)
Cc1ccc(C2=C/C(=C\c3cccnc3)C(=O)O2)cc1,inhibition,[1],-1.53% (inactive)
O=C(Nc1ccc2c(c1)CCC2)c1cccc(S(=O)(=O)Nc2ccccc2Cl)c1,inhibition,[1],-3.02% (inactive)
C=CCn1c(SCC(=O)Nc2nc3ccccc3s2)nnc1-c1ccccc1O,inhibition,[1],47.3% (active)
Cn1nnnc1SCC(=O)Nc1nc2ccccc2s1,inhibition,[1],0.23% (inactive)
C=CCn1c(SCC(=O)NCc2ccccc2)nnc1-c1cc(Br)ccc1O,inhibition,[1],8.76% (inactive)
CCOC(=O)CN/C=C(\C#N)c1ccc(F)cc1,inhibition,[1],-0.71% (inactive)
CCOc1cc(/C=C(/C#N)c2ccc(Cl)cc2)cc(Cl)c1OCC(=O)O,inhibition,[1],51.7% (active)
CCOc1c(Cl)cc(/C=N/O)cc1OC,inhibition,[1],11% (inactive)
S=c1[nH]nc(/C=C/c2ccccc2)o1,inhibition,[1],-0.67% (inactive)
O=c1oc(/C=C/c2ccccc2)nc2ccccc12,inhibition,[1],44.9% (active)
CCn1c(/C=C/c2ccc([N+](=O)[O-])o2)nc2ccccc2c1=O,inhibition,[1],-31.9% (inactive)
CC(C)(C)NC(=O)c1cccc(NC(=O)Cc2ccc(Br)cc2)c1,inhibition,[1],17.2% (inactive)
Cc1ccccc1NC(=S)N(CCCN1CCOCC1)Cc1cccs1,inhibition,[1],7.45% (inactive)
CCCc1cc(=O)[nH]c(SCc2ccc(C#N)cc2)n1,inhibition,[1],42% (active)
CCCc1cc(=O)[nH]c(SCc2cc(=O)oc3c(C)c(C)ccc23)n1,inhibition,[1],5.14% (inactive)
CCCc1cc(=O)[nH]c(SCC(=O)OCc2ccccc2)n1,inhibition,[1],0.37% (inactive)
CN1CCN(S(=O)(=O)c2cccc(C(=O)O)c2)CC1,inhibition,[1],-0.22% (inactive)
CC(=O)n1cc([C@@H]2C=C(C(=O)N3CCN(Cc4ccc5c(c4)OCO5)CC3)O[C@H](OCc3ccc(CO)cc3)C2)c2ccccc21,inhibition,[1],-8.36% (inactive)
COc1ccc(C)cc1NC(=O)c1ccc(-c2ccc(C(C)=O)cc2)o1,inhibition,[1],-5.64% (inactive)
Cc1cccc(CSc2nnc(NC(=O)CSc3nnc(C)s3)s2)c1,inhibition,[1],31.4% (active)
Cc1cccc(NC(=O)CSc2nnc(NC(=O)CN3CCOCC3)s2)c1,inhibition,[1],4.51% (inactive)
Cc1nnc(SCC(=O)NCc2ccccc2)s1,inhibition,[2],-3.33% (inactive)
same,inhibition,[3],3.33%

# Reference: PubChem BioAssay AID1251 (SRMLSC, 2008)
